Experimental data published in PubChem BioAssay AID651717 (Broad Institute, 2012).
Out of some 1,200 compounds screened, about 950 (79%) were called active. So high a share suggests a set chosen from earlier hits. These entries were drawn from the full list. Measured potencies and affinities stand elsewhere. Values without a mark were called inactive.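 How the source made its calls: active means signal rises and fitted curve reaches 40% activity at or below the top valid tested dose, in every replicate test; inconclusive means replicate tests give mixed calls; inactive means the rest, including activity in the opposite direction.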

Assay: compounds raising Bmi1 reporter signal – mouse embryonic stem cells, luciferase, cherry-pick, esBAF inhibitor project, dose response (AID 651717);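 further: luciferase knocked into Bmi1 locus with EF-1a renilla as cell number control; rising ratio signals esBAF inhibition which derepresses Bmi1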
Conditions: mESC Bmi1-luciferase reporter, firefly/renilla ratio, 24 h, active compounds read high; at 35 µM unless noted

Structure (SMILES)	max activity
C[C@@H]1CN([C@@H](C)CO)C(=O)c2c(c3ccccc3n2C)-c2ccccc2CO[C@H]1CN(C)C(=O)Nc1ccc2c(c1)OCO2	-5.95% [at 1.1 µM]
C[C@H]1CN([C@@H](C)CO)C(=O)Cc2cc(NC(=O)C3CCCCC3)ccc2O[C@@H]1CN(C)C(=O)Nc1ccc2c(c1)OCO2	-4.16% [at 2.1 µM]
C[C@@H]1CN([C@H](C)CO)C(=O)Cc2cc(NC(=O)C3CCCCC3)ccc2O[C@H]1CN(C)C(=O)Nc1ccc2c(c1)OCO2	7.16% [at 1.1 µM]
C[C@H]1CN([C@@H](C)CO)C(=O)c2cccc(NS(=O)(=O)c3ccccc3)c2O[C@@H]1CN(C)C(=O)Nc1ccc2c(c1)OCO2	-33.5% [at 30 µM]
COc1ccc2nc(N(CCN(C)C)C(=O)c3ccc4ncsc4c3)sc2c1	43.3% [at 8 µM]
C[C@H]1CN([C@@H](C)CO)C(=O)c2cccc(NS(=O)(=O)c3ccccc3)c2O[C@H]1CN(C)C(=O)Nc1ccc2c(c1)OCO2	-6.71%
COc1ccc(N(CC(=O)Nc2ccccc2C(N)=O)S(=O)(=O)c2ccc(C)c([N+](=O)[O-])c2)cc1	17% [at 16 µM]
COc1ccc(NC(=O)N(C)C[C@H]2OCCCC[C@@H](C)Oc3ccc(NC(=O)Nc4ccc5c(c4)OCO5)cc3C(=O)N([C@H](C)CO)C[C@@H]2C)cc1	12.1% [at 8 µM]
CCOc1ccc2nc(Cl)c(C3CC(c4ccco4)=NN3S(=O)(=O)c3ccccc3)cc2c1 (centres undefined)	9.03% [at 1 µM]
COC(=O)[C@H]1C[C@@]2(O)CN(S(=O)(=O)c3ccc(C)cc3)C[C@@]2(OC(=O)NCC2CCCCC2)C[C@H]1C(=O)OC	29.2%
CC1CCN(c2nc3ccc(C(=O)NCCCN4CCCCC4C)cc3s2)CC1 (centres undefined)	-33.5% [at 16 µM]
C[C@@H]1CN([C@H](C)CO)C(=O)c2cc(NC(=O)Nc3ccc4c(c3)OCO4)ccc2O[C@@H](C)CCCCO[C@H]1CN(C)S(=O)(=O)c1cn(C)cn1	5.01% [at 1 µM]
CC1=C(C(=O)OCc2ccccc2)C(c2ccc(Br)cc2)NC(=O)N1CCCCCC(=O)O (centres undefined)	11.1% [at 16 µM]
CSc1cccc(NC(=O)c2[nH]c(C)c(C(C)=O)c2C)c1	14.1% [at 8 µM]
C[C@@H]1CCCCO[C@H](CN(C)C(=O)Nc2cccc3ccccc23)[C@H](C)CN([C@@H](C)CO)C(=O)c2cc(NC(=O)CCC(F)(F)F)ccc2O1	26.7% [at 1 µM]
COc1ccc(-c2cc(C(=O)Nc3cc(OC)cc(C(=O)Nc4cccc(C(F)(F)F)c4)c3)[nH]n2)cc1	9.94% [at 4.2 µM]
CCOC(=O)COc1c(OC)cc(Cl)cc1C1Nc2ccccc2C(=O)N1c1cccc(C)c1 (centres undefined)	28.5%
O=C(Nc1ccc(Cc2ccc(NC(=O)Nc3cccnc3)cc2)cc1)Nc1cccnc1	25.6% [at 16 µM]
Cc1ccc(NCC(=O)N/N=C\C(Br)=C\c2ccccc2)cc1	8.26% [at 16 µM]
CC=Cc1ccc2n(c1=O)C[C@H]1[C@H](CO)[C@@H](C(=O)Nc3ccc(-c4ccccc4)cc3)N(CC)[C@@H]21 (mixture of isomers)	5.58% [at 0.26 µM]

Structure (SMILES)	max activity
CC=Cc1ccc2n(c1=O)C[C@@H]1[C@@H](CO)[C@H](C(=O)Nc3ccc(-c4ccccc4)cc3)N(C)[C@H]21 (mixture of isomers)	-24.6%
CC(=O)c1ccc(N(C(=O)Cc2c[nH]c3ccccc23)C(C(=O)NC2CCCCC2)c2cccs2)cc1 (centres undefined)	-9.23%
Cc1ccc2c(c1)Sc1ccccc1CC2=O	16.2%
Cn1c(SCc2nc3ccccc3s2)nnc1-c1ccc2c(c1)OCO2	27.7%
O=C1Nc2ccccc2N=C(c2ccc3c(c2)OCO3)C1N(CCc1ccccc1)C(=O)CSc1ncccn1 (centres undefined)	-16.9%
C[C@@H]1CN([C@@H](C)CO)C(=O)c2cc(NC(=O)Nc3ccc4c(c3)OCO4)ccc2O[C@@H](C)CCCCO[C@H]1CN(C)Cc1ccncc1	-10.2% [at 0.5 µM]
Cc1ccc2nc(NC(=O)CCNS(=O)(=O)c3cccs3)sc2c1	37.2%
CNC[C@@H]1OCCCC[C@H](C)Oc2ccc(NS(=O)(=O)c3ccc(C)cc3)cc2C(=O)N([C@H](C)CO)C[C@H]1C	-8.01% [at 1.1 µM]
O=C1NC(Cc2ccc(O)cc2)c2nc3ccc(Br)cc3c(=O)n2-c2cc3ccccc3cc21 (centres undefined)	6.63% [at 8 µM]
C[C@@H]1CCCCO[C@@H](CN(C)Cc2ccncc2)[C@H](C)CN([C@@H](C)CO)C(=O)c2cc(NC(=O)Nc3ccc4c(c3)OCO4)ccc2O1	-10.3% [at 0.5 µM]
Cc1ccc(NC(=O)c2ccccc2F)c(NC(=O)c2ccccc2F)c1	39.1% [at 16 µM]
C[C@@H]1CN([C@H](C)CO)C(=O)c2cccc(NC(=O)Nc3ccc4c(c3)OCO4)c2O[C@H]1CN(C)S(=O)(=O)c1cccs1	36.7% [at 1 µM]
CN(CC(=O)Nc1ccc(Cl)c(S(=O)(=O)N(C)C)c1)Cc1ccccc1	16.8% [at 1 µM]
CN1C(=O)c2cc(NC(=O)c3ccc(C#N)cc3)ccc2OC[C@H]2O[C@@H](CC(=O)NC3Cc4ccccc4C3)CC[C@@H]21	-7.14%
Cc1c(CC(C)C)nc(N)c(C#N)c1-c1ccccc1	8.97% [at 16 µM]
CCc1ccc(C(=O)CN2C(=O)NC3(CCCCCC3)C2=O)cc1	32.8%
CC1CC(C)(C)CC2(C1)NC(=O)N(CC(=O)OCC(=O)Nc1cc(S(=O)(=O)N3CCCCC3)ccc1Cl)C2=O (centres undefined)	16.1% [at 0.5 µM]
COc1ccc(CCNC(=O)CSc2nc3ccsc3c(=O)n2Cc2ccccn2)cc1OC	23.9%
COc1ccc(C(=O)N2CCN(c3ccc(C(C)=O)cc3)CC2)cc1S(=O)(=O)N1CCCC1	26.7% [at 2.1 µM]
